Hits are enriched below; roughly 0.4% of the tested compounds scored in any of these assays.
EPAC1 ag: agonists of human EPAC1; O95398; EPAC1 agonist qHTS, biochemical assay; response scale: 100% = response to 6.5 mM cAMP; Potency, µM (titrated, usually from 154 µM), actives largely listed as activators; actives 0.073% (n = 360,000); also: nearly all actives have a fitted effect of over 60% in size
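Nucleotide exchange assay: 100 nM EPAC1 with 250 nM Rap1B loaded with BODIPY-GDP and 50 uM GDP, room temperature. Fluorescence (480/540 nm) read every 5 min for 30 min; signal change normalized to 6.5 mM cAMP as full agonist.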
EPAC1 antag: blocks human EPAC1 exchange factor. O95398. EPAC1 GEF assay, Rap1b-BODIPY-GDP exchange fluorescence. Potency, µM (doses to about 115 µM), most hits filed as inhibitors. actives 0.14% (n = 360,000); also: nearly all actives have a fitted effect of over 50% in size
EPAC2 antag: EPAC2 (human) antagonism; Q8WZA2; EPAC2 GEF exchange of Rap1B-BODIPY-GDP, fluorescence; Potency, µM (top dose mostly 114 µM), actives largely listed as inhibitors; actives 0.18% (n = 360,000); also: nearly all actives have a fitted effect of over 45% in size
EPAC2 ag: agonists of human EPAC2 (RAPGEF4) | EPAC2 activation, biochemical qHTS; response scale: 100% = 6.5 mM cAMP response | Potency, µM (top dose mostly 154 µM), most hits filed as activators | actives 0.079% (n = 360,000); also: nearly all actives have a fitted effect of over 50% in size
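Setup: EPAC2 100 nM, labeled Rap1B complex 250 nM, free GDP 50 uM. Compound titrations pinned in, brief spin, 5 min room temperature incubation. Kinetic fluorescence read over 30 min, normalized to 6.5 mM cAMP.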
B2AR arrestin: recruits beta-arrestin to the human beta2-adrenergic receptor; P07550; beta-arrestin recruitment to beta2AR, cell-based reporter; Potency, µM (highest dose often 46.1 µM), hits mostly activators; actives 0.02% (n = 330,000); AID 492947; also: nearly all actives have a fitted effect of over 65% in size
Target sequence (P07550 whole entry, looked up): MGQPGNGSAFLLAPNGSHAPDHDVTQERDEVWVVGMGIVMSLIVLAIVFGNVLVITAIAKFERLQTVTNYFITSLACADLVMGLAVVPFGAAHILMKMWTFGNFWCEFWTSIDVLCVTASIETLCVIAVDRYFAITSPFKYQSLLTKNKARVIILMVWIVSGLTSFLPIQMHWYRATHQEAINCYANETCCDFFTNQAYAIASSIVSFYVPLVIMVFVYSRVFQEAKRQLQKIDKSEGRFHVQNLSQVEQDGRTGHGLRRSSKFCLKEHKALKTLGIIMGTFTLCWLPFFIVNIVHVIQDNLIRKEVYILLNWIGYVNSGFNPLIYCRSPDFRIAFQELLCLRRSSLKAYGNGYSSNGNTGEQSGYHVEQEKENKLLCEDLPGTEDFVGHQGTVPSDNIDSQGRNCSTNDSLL
Each line names hits and unclear results; the compound was inactive in the other large screens. Calls follow the shape of the dose curve; as a rule, active = well fitted curve in the direction sought with a large enough effect; inconclusive = small, poorly fitted or top-dose-only effect, or another doubt; inactive = no such curve, though single readings can be large; an effect the other way counts as inactive or inconclusive.

CC(C)(C)OC(=O)NNC(=S)NC1CCCCC1	EPAC1 antag inconclusive
COc1ccc(N2C(=O)/C(=C/C=C/c3ccccc3[N+](=O)[O-])C(=O)NC2=S)cc1	EPAC1 antag 44.7µM
CC1CCCN(c2ccc(C(=O)N3CCC4(CC3)OCCO4)cc2[N+](=O)[O-])C1 (configuration not stated)	none
Cc1cccc(OCCn2cccc2/C=C2/C(=O)NC(=O)N(Cc3ccco3)C2=O)c1	EPAC1 antag inconclusive
COc1ccc(CN2C(=O)NC(=O)/C(=C/c3ccc([N+](=O)[O-])s3)C2=O)cc1	EPAC1 antag 39.8µM
C=CC[C@@H](CC(=O)N(CCO)Cc1ccccc1)C(=O)NC[C@@H](OC(=O)[C@@H](CC=C)CC(=O)OC(C)(C)C)c1ccccc1	none
CCOC(=O)c1cc(CC)sc1/N=C/c1c(O)[nH]c(=S)[nH]c1=O	EPAC2 ag 63.1µM
Cc1[nH]n(-c2ccccc2)c(=O)c1C(c1cccc([N+](=O)[O-])c1O)c1c(C)[nH]n(-c2ccccc2)c1=O	EPAC1 antag 56.2µM
Cc1cc(C=C(C#N)C#N)ccc1N1CCCC1	EPAC1 ag inconclusive, EPAC2 ag 100µM
COc1cc(C(c2c(C)[nH]n(-c3ccccc3)c2=O)c2c(C)[nH]n(-c3ccccc3)c2=O)cc(OC)c1OC	none
OC12ONC(c3ccccn3)C1N1CCC2CC1 (configuration not stated)	B2AR arrestin 18.4µM
Clc1ccc(CSc2nnc(-c3ccccn3)n2Cc2ccco2)cc1Cl	EPAC2 antag inconclusive (no result: B2AR arrestin)
COC(=O)C1C2c3ccccc3C(c3ccccc32)C1(C)C(=O)OC (configuration not stated)	EPAC2 antag 31.6µM (no result: B2AR arrestin)
COc1ccc(CN2C(=O)NC(=O)/C(=C\c3cc(OC)c(OC)c(OC)c3)C2=O)cc1	none
O=C1NC(=O)N(Cc2ccc(F)cc2)C(=O)/C1=C\c1ccc([N+](=O)[O-])s1	EPAC1 antag 20µM
CCCOP(=O)(OCCC)C(Nc1cccc(C(F)(F)F)c1)c1ccc(C)cc1 (configuration not stated)	EPAC1 ag inconclusive
FC(F)(F)c1cccc(CC2CN(Cc3ccccc3)Cc3ccccc3N2c2cc(Cl)cc(Cl)c2)c1 (configuration not stated)	none (no result: B2AR arrestin)
Cc1ccccc1N1C(=O)NC(=O)/C(=C\c2ccc3c(c2)CCCN3Cc2ccccc2)C1=O	EPAC1 antag 35.5µM
O=C1NC(=O)N(Cc2ccco2)C(=O)/C1=C\c1cccn1CCOc1ccc(Cl)cc1	EPAC1 antag 50.1µM
O=C1C=CC(=O)C2C1C1(Cl)C(Cl)=C(Cl)C2(Cl)C1(Cl)Cl (configuration not stated)	EPAC2 antag 56.2µM (no result: B2AR arrestin)
O=c1[nH]c(=O)n(-c2ccccc2)c(O)c1/C=C/C=Nc1ccccc1	EPAC1 ag inconclusive
CCOC(=O)c1cc(CC)sc1/N=C/C1C(=O)NC(=S)NC1=O	EPAC2 ag 89.1µM
COc1ccc(/C=C2/C(=O)N(Cc3ccco3)C(=O)N(C(C)C)C2=O)cc1	EPAC1 antag 31.6µM
CC(C)N1C(=O)/C(=C/C=C/c2ccco2)C(=O)N(Cc2ccco2)C1=O	EPAC1 antag inconclusive
COc1ccc(CN2C(=O)NC(=O)/C(=C\c3ccco3)C2=O)cc1	EPAC1 antag 50.1µM
CC(C)CC[C@@H](O)[C@](C)(O)C1CC[C@@]2(O)C3=CC(=O)[C@@H]4C[C@@H](O)[C@@H](O)C[C@]4(C)C3CC[C@]12C (some centres not stated)	none
O=c1nc(/C=C/c2ccc(Cl)cc2Cl)cc(C(F)(F)F)[nH]1	EPAC1 antag inconclusive, EPAC2 antag 56.2µM
COc1ccc(-n2c(O)c(/C=C/C=Nc3ccccc3)c(=O)[nH]c2=O)cc1	EPAC1 ag 100µM, EPAC2 ag inconclusive
CCOP(=S)(OCC)Oc1cc(C)nc(C(C)C)n1	EPAC2 antag 22.4µM (no result: B2AR arrestin)
CC1=NCCc2c1[nH]c1cc(O)ccc21	EPAC1 ag 112µM, EPAC2 ag 100µM
O=[N+]([O-])c1cccc(NP(=O)(Oc2ccccc2)Oc2ccccc2)c1	EPAC2 antag 25.1µM
Oc1c(Cl)c(Cl)c(Cl)c(Cl)c1Cl	EPAC2 antag 10µM (no result: B2AR arrestin)
Cc1cccc(NC(=O)C2CCCN(S(=O)(=O)c3ccc4c(c3)oc(=O)n4C)C2)c1 (configuration not stated)	EPAC2 ag inconclusive
Cc1cc(C(C#N)c2ccc(Cl)cc2)c(Cl)cc1NC(=O)c1cc(I)cc(I)c1O (configuration not stated)	EPAC1 antag inconclusive, EPAC2 antag 50.1µM
CCOC(=O)C1CCCN(c2ccc([N+](=O)[O-])c3nonc23)C1 (configuration not stated)	EPAC1 ag 89.1µM, EPAC2 ag 100µM
COc1ccc(C/C(=N\OC(C)=O)c2ccc(OC)cc2)cc1	EPAC2 antag inconclusive
CCOP(=S)(OCC)Oc1cc(C)oc(=O)c1	none
O=C(C(=O)N1CCc2ccccc2C1)c1cn(CC(=O)N2CCCCC2)c2ccccc12	EPAC1 antag inconclusive
Cc1c(Cc2ccccc2)c(=O)oc2cc(OCc3ccc(C(=O)O)cc3)ccc12	EPAC2 antag inconclusive
COc1ccc(N2C(=O)NC(=O)/C(=C\c3ccc([N+](=O)[O-])s3)C2=O)cc1	EPAC1 antag inconclusive
O=C(OC1CCN(CCCl)CC1)C(c1ccccc1)c1ccccc1	EPAC2 antag 12.6µM
CC(C)CCOP(=O)(c1ccc(N(C)C)cc1)C(O)c1c(Cl)cccc1Cl (configuration not stated)	EPAC1 antag inconclusive, EPAC2 antag inconclusive
CCN1C(=O)NC(=O)/C(=C/c2cc(C)n(-c3sc(C)c(C)c3C#N)c2C)C1=O	none
Cc1ccc(N2C(=O)NC(=O)/C(=C\c3cc(C)n(-c4sc5c(c4C#N)CCCC5)c3C)C2=O)cc1	EPAC1 antag 17.8µM, EPAC2 antag inconclusive
Cc1ccc(-c2[nH]c(=S)[nH]c(=O)c2C#N)cc1	EPAC1 antag inconclusive
O=C1NC(=S)NC(=O)C1=Cc1ccc2c(c1)CCN2CCCCl	none
C[N+]1(C)[C@@H]2CC[C@H]1CC(OC(=O)C(c1ccccc1)c1ccccc1)C2 (some centres not stated)	none
CCOc1cc(-c2c(C#N)c(=O)[nH]c3c2c(C)nn3-c2ccc(F)cc2)ccc1O	EPAC1 antag inconclusive
N#CC(C#N)=NNc1ccc([N+](=O)[O-])cc1	EPAC1 antag inconclusive, EPAC2 antag inconclusive
O=c1c2ccccc2c(C=Nc2ccc(O)cc2)c(O)n1Cc1ccccc1	EPAC1 antag inconclusive
O=C1NC(=S)N(c2ccccc2)C(=O)/C1=C/c1ccco1	EPAC1 antag 20µM
COCCCn1c(N)c(C(=O)NCCC(C)C)c2nc3ccccc3nc21	EPAC1 antag 50.1µM, EPAC2 antag inconclusive

Screening data from PubChem.
